In paper PMC12820563, “FoxP3 forms a head-to-head dimer in vivo and stabilizes its multimerization on adjacent microsatellites”:
Whole data set: some 16,000 sequences, median “rpm ratio (pull-down/input)” near 0.5, cut for the highest 2% near 5.5. The entries come from a sample that favours the highest values as a whole.

Molecular target: T1, MBP-FoxP3dN (Mus musculus, UniProt Q99JB6 188-423)
T1 sequence: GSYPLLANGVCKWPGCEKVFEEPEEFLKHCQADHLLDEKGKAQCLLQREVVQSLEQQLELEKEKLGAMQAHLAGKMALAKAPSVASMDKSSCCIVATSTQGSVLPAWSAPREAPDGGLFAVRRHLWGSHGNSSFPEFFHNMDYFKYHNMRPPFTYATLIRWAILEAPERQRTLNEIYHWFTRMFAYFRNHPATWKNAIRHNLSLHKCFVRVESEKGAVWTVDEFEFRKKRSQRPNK
Test: PD-seq (MBP pull-down with sequencing); 20 mM Tris-HCl pH 7.5, 100 mM NaCl, 1.5 mM MgCl2, 0.4 uM protein, 0.1 uM dsDNA library, 30 min, room temperature, amylose pull-down; high values mean tight binding
Settings: protein: recombinant; tags: His6-MBP; chain copies: 2; dsDNA, one strand shown
Summary of the method: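 Protein and DNA were mixed at 0.4 µM and 0.1 µM and held for 30 min at room temperature in Tris pH 7.5 buffer with NaCl and MgCl2; the protein was a His6-MBP-tagged, N-terminally truncated mouse FoxP3 or FoxP1 fragment from E. coli, and the DNA a Klenow-filled double-stranded degenerate library. Amylose resin captured the complexes, which were washed three times. Binding is read as reads-per-million enrichment of pull-down versus input after Illumina sequencing, with replicates pooled.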

**Q.** Which binding signal does the source give for “GATGATTGTTCTCCCAGCTGATGAATTCTTTTTTTCGAGTAAACAAATTTTCCTAATCTTTCTGTTCAAGCGCCATCTAC” here?
**A.** 0.311 RPM ratio (pull-down/input)

**Q.** For “GATGATTGTTCTCCCAGCTGATGAATTACAAGCTTCGAGTAAACAAATTTTCCTAATCTTTCTGTTCAAGCGCCATCTAC”, which binding signal is on record?
**A.** 0.518 RPM ratio (pull-down/input)

**Q.** For “GATGATTGTTCTCCCAGCTGATGAATTGTCTCATTCGAGTAAACAAATTTTCCTAATCTTTCTGTTCAAGCGCCATCTAC”, which binding signal is on record?
**A.** 0.539 RPM ratio (pull-down/input)

**Q.** “GATGATTGTTCTCCCAGCTGATGAATTTCGCAAATCGAGTAAACAAATTTTCCTAATCTTTCTGTTCAAGCGCCATCTAC” was tested. Which binding signal did it give?
**A.** 0.634 RPM ratio (pull-down/input)

**Q.** “GATGATTGTTCTCCCAGCTGATGAATTATGTTTATCGAGTAAACAAATTTTCCTAATCTTTCTGTTCAAGCGCCATCTAC” was tested. Which binding signal did it give?
**A.** 8.36 RPM ratio (pull-down/input)

**Q.** How did the binding signal turn out when “GATGATTGTTCTCCCAGCTGATGAATTATGTTTCTCGAGTAAACAAATTTTCCTAATCTTTCTGTTCAAGCGCCATCTAC” was run?
**A.** 4.18 RPM ratio (pull-down/input)

**Q.** With “GATGATTGTTCTCCCAGCTGATGAATTTCCACGATCGAGTAAACAAATTTTCCTAATCTTTCTGTTCAAGCGCCATCTAC” as the sequence, how does the binding signal read?
**A.** 0.211 RPM ratio (pull-down/input)

**Q.** How did the binding signal turn out when “GATGATTGTTCTCCCAGCTGATGAATTCAGGACCTCGAGTAAACAAATTTTCCTAATCTTTCTGTTCAAGCGCCATCTAC” was run?
**A.** 0.26 RPM ratio (pull-down/input)

**Q.** “GATGATTGTTCTCCCAGCTGATGAATTGATAGATTCGAGTAAACAAATTTTCCTAATCTTTCTGTTCAAGCGCCATCTAC” was tested. Which binding signal did it give?
**A.** 0.495 RPM ratio (pull-down/input)

**Q.** With “GATGATTGTTCTCCCAGCTGATGAATTGTTAAAATCGAGTAAACAAATTTTCCTAATCTTTCTGTTCAAGCGCCATCTAC” as the sequence, how does the binding signal read?
**A.** 0.291 RPM ratio (pull-down/input)

**Q.** “GATGATTGTTCTCCCAGCTGATGAATTCTGTCGCTCGAGTAAACAAATTTTCCTAATCTTTCTGTTCAAGCGCCATCTAC” was tested. Which binding signal did it give?
**A.** 0.926 RPM ratio (pull-down/input)

**Q.** How did the binding signal turn out when “GATGATTGTTCTCCCAGCTGATGAATTTATTGAATCGAGTAAACAAATTTTCCTAATCTTTCTGTTCAAGCGCCATCTAC” was run?
**A.** 0.822 RPM ratio (pull-down/input)

**Q.** Which binding signal does the source give for “GATGATTGTTCTCCCAGCTGATGAATTGTGTATTTCGAGTAAACAAATTTTCCTAATCTTTCTGTTCAAGCGCCATCTAC” here?
**A.** 5.82 RPM ratio (pull-down/input)

**Q.** Which binding signal does the source give for “GATGATTGTTCTCCCAGCTGATGAATTCCCACTCTCGAGTAAACAAATTTTCCTAATCTTTCTGTTCAAGCGCCATCTAC” here?
**A.** 0.323 RPM ratio (pull-down/input)

**Q.** Which binding signal does the source give for “GATGATTGTTCTCCCAGCTGATGAATTCACGTCATCGAGTAAACAAATTTTCCTAATCTTTCTGTTCAAGCGCCATCTAC” here?
**A.** 0.59 RPM ratio (pull-down/input)

**Q.** Which binding signal does the source give for “GATGATTGTTCTCCCAGCTGATGAATTATTGCAGTCGAGTAAACAAATTTTCCTAATCTTTCTGTTCAAGCGCCATCTAC” here?
**A.** 1.18 RPM ratio (pull-down/input)

**Q.** With “GATGATTGTTCTCCCAGCTGATGAATTCCGACGATCGAGTAAACAAATTTTCCTAATCTTTCTGTTCAAGCGCCATCTAC” as the sequence, how does the binding signal read?
**A.** 0.285 RPM ratio (pull-down/input)

**Q.** With “GATGATTGTTCTCCCAGCTGATGAATTTGGCATCTCGAGTAAACAAATTTTCCTAATCTTTCTGTTCAAGCGCCATCTAC” as the sequence, how does the binding signal read?
**A.** 6.36 RPM ratio (pull-down/input)

**Q.** How did the binding signal turn out when “GATGATTGTTCTCCCAGCTGATGAATTCGAACACTCGAGTAAACAAATTTTCCTAATCTTTCTGTTCAAGCGCCATCTAC” was run?
**A.** 0.457 RPM ratio (pull-down/input)

**Q.** With “GATGATTGTTCTCCCAGCTGATGAATTTTCTTTGTCGAGTAAACAAATTTTCCTAATCTTTCTGTTCAAGCGCCATCTAC” as the sequence, how does the binding signal read?
**A.** 1.15 RPM ratio (pull-down/input)

**Q.** For “GATGATTGTTCTCCCAGCTGATGAATTATATTTGTCGAGTAAACAAATTTTCCTAATCTTTCTGTTCAAGCGCCATCTAC”, which binding signal is on record?
**A.** 5.66 RPM ratio (pull-down/input)

**Q.** For “GATGATTGTTCTCCCAGCTGATGAATTCATACTATCGAGTAAACAAATTTTCCTAATCTTTCTGTTCAAGCGCCATCTAC”, which binding signal is on record?
**A.** 0.534 RPM ratio (pull-down/input)

**Q.** How did the binding signal turn out when “GATGATTGTTCTCCCAGCTGATGAATTTTTTAGTTCGAGTAAACAAATTTTCCTAATCTTTCTGTTCAAGCGCCATCTAC” was run?
**A.** 0.299 RPM ratio (pull-down/input)

**Q.** For “GATGATTGTTCTCCCAGCTGATGAATTGCGGGGGTCGAGTAAACAAATTTTCCTAATCTTTCTGTTCAAGCGCCATCTAC”, which binding signal is on record?
**A.** 0.984 RPM ratio (pull-down/input)

**Q.** With “GATGATTGTTCTCCCAGCTGATGAATTTAGCATTTCGAGTAAACAAATTTTCCTAATCTTTCTGTTCAAGCGCCATCTAC” as the sequence, how does the binding signal read?
**A.** 6.35 RPM ratio (pull-down/input)

**Q.** For “GATGATTGTTCTCCCAGCTGATGAATTCAGGCGATCGAGTAAACAAATTTTCCTAATCTTTCTGTTCAAGCGCCATCTAC”, which binding signal is on record?
**A.** 0.508 RPM ratio (pull-down/input)

**Q.** “GATGATTGTTCTCCCAGCTGATGAATTTATGTTGTCGAGTAAACAAATTTTCCTAATCTTTCTGTTCAAGCGCCATCTAC” was tested. Which binding signal did it give?
**A.** 4.93 RPM ratio (pull-down/input)

**Q.** Which binding signal does the source give for “GATGATTGTTCTCCCAGCTGATGAATTATGCAATTCGAGTAAACAAATTTTCCTAATCTTTCTGTTCAAGCGCCATCTAC” here?
**A.** 5.58 RPM ratio (pull-down/input)

**Q.** “GATGATTGTTCTCCCAGCTGATGAATTGTTATTGTCGAGTAAACAAATTTTCCTAATCTTTCTGTTCAAGCGCCATCTAC” was tested. Which binding signal did it give?
**A.** 6.63 RPM ratio (pull-down/input)

**Q.** “GATGATTGTTCTCCCAGCTGATGAATTGTCTGTGTCGAGTAAACAAATTTTCCTAATCTTTCTGTTCAAGCGCCATCTAC” was tested. Which binding signal did it give?
**A.** 0.563 RPM ratio (pull-down/input)

**Q.** With “GATGATTGTTCTCCCAGCTGATGAATTAATCTATTCGAGTAAACAAATTTTCCTAATCTTTCTGTTCAAGCGCCATCTAC” as the sequence, how does the binding signal read?
**A.** 0.398 RPM ratio (pull-down/input)

**Q.** “GATGATTGTTCTCCCAGCTGATGAATTGTTTTGTTCGAGTAAACAAATTTTCCTAATCTTTCTGTTCAAGCGCCATCTAC” was tested. Which binding signal did it give?
**A.** 4.09 RPM ratio (pull-down/input)

**Q.** With “GATGATTGTTCTCCCAGCTGATGAATTGTTTTCGTCGAGTAAACAAATTTTCCTAATCTTTCTGTTCAAGCGCCATCTAC” as the sequence, how does the binding signal read?
**A.** 3.95 RPM ratio (pull-down/input)

**Q.** For “GATGATTGTTCTCCCAGCTGATGAATTATTTTAGTCGAGTAAACAAATTTTCCTAATCTTTCTGTTCAAGCGCCATCTAC”, which binding signal is on record?
**A.** 0.414 RPM ratio (pull-down/input)

**Q.** How did the binding signal turn out when “GATGATTGTTCTCCCAGCTGATGAATTTCTGCACTCGAGTAAACAAATTTTCCTAATCTTTCTGTTCAAGCGCCATCTAC” was run?
**A.** 0.475 RPM ratio (pull-down/input)

**Q.** “GATGATTGTTCTCCCAGCTGATGAATTGCGCTGATCGAGTAAACAAATTTTCCTAATCTTTCTGTTCAAGCGCCATCTAC” was tested. Which binding signal did it give?
**A.** 0.898 RPM ratio (pull-down/input)
